In PubChem BioAssay (NCI):
The panel holds about 83,000 compounds, 20% with a hit somewhere; the sample as a whole holds those more often.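 A percent growth of 40 corresponds to 60% growth inhibition; 0 means no net growth; -100 means all cells died. Active threshold: below 10.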 A number with no mark means an inactive call. Calls of active or inactive are those of the source.

Each compound was assayed on EKVX NSCLC (assay: NCI-60 one-dose screen, 48 h (100 = growth as untreated, 0 = no growth, -100 = all killed)). Settings: 10 µM unless noted.
Procedure: Growth inhibition of the EKVX human Non-Small Cell Lung tumor cell line is measured as a screen for anti-cancer activity. Cells are grown in 96 well plates and exposed to the test compound for 48 hours. Compounds are tested at a single concentration, which is 10^-5 M for most compounds. The reported endpoint is percent growth (GI% or GIPRCNT), where numbers from 0 - 100% represent growth inhibition, and numbers from -100% - 0 represent cell death. For example, a value of 40 represents 60% growth inhibition. A value of 0 means no net growth occurred over the course of the experiment. A value of -40 indicates 40% of cells at the beginning of the experiment died by the end of the experiment. A value of -100 means all cells are dead at the end of the experiment.
NCI-60 Human Tumor Cell Lines Screen was performed using the standard one-dose NCI protocol, which is described in more detail at https://dtp.cancer.gov/discovery_development/nci-60/default.htm.
Compounds with GIPRCNT values below 10 were considered active. Activity score was based on GIPRCNT using the following formula: […]
Score is 0 for GIPRCNT values of 100 or above, 50 for GIPRCNT values of 0, and 100 for GIPRCNT values of -100.

| SMILES | growth |
| --- | --- |
| Oc1[nH]c2ccc(Cl)cc2c1/C=c1/ccc2c(c1)N=C(c1ccc(F)cc1)N=2 | 40.4% |
| CCCCCCCCCCC(C(O)c1ccccc1)N1CCCCC1 (stereo not given) | 33.5% |
| C=C(C)c1ccc(/C=N/NC(N)=S)cc1 | 7.97% (active) |
| COc1cc2nccc(Oc3ccc(NC(=O)C4(C(=O)Nc5c(F)cc(F)cc5F)CC4)cc3)c2cc1Oc1ccc(N)cn1 | 45.2% |
| COC(=O)c1cc2oc(/C=N/NC(=O)c3cc4oc(-c5cccc(C(F)(F)F)c5)cc4[nH]3)cc2n1Cc1ccccc1 | 117% |
| C=CCn1c(C)nc2cc(Nc3nc(Nc4ccc5nc(C)n(CC=C)c5c4)nc4ccccc34)ccc21 | 97.1% |
| O=[N+]([O-])c1cc(F)c2cccnc2c1O | 110% |
| COc1cc(Nc2ccnc3ccc(Br)cc23)cc(OC)c1OC | 53.4% |
| CCN(CC)Cc1cc(Nc2nc(NC3CCC(N(C)C)CC3)c3ccccc3n2)ccc1OC (stereo not given) | 89% |
| CNC(=O)c1ccccc1Sc1ccc2c(/C=C/c3ccccn3)n[nH]c2c1 | 53.8% |
| C[C@@H]1C[C@H](N)C[C@H](c2ccncc2NC(=O)c2ccc(F)c(-c3c(F)cccc3F)n2)C1 | 74.9% |
| COc1ccc(/C=C/C(=O)c2ccc(NC(=O)CSc3nnc(-c4ccc(OC)cc4)n3-c3ccccc3)cc2)cc1 | 95.5% |
| Brc1cccc(-n2ncc3c(Nc4ccc(-c5nnc(-c6ccccc6)o5)cc4)ncnc32)c1 | 102% |
| CCCCN(CCCC)CCCN=c1nc2c(c(N)n1-c1ccccc1)c(=S)n(-c1ccccc1)c(=S)n2-c1ccccc1 | -74.2% (active) |
| Cc1ccc(NC(=O)c2[nH]c(SCCN(C)C)nc2-c2ccc(F)cc2)cc1C#Cc1cnc2cccnn12 | 38.2% |
| CO[C@@]12[C@@H]3NC3CN1C1=C(C(=O)C(N)=C(C)C1=O)[C@@H]2COC(N)=O (stereo not given in full) | 49.6% |
| Cc1cc(C#Cc2ccccc2)ccc1-n1c(/C=C/c2ccc(F)cc2)nc2ccccc2c1=O | 46.5% |
| CCCCC(CCc1ccccn1)C(=O)c1ccccc1 (stereo not given) | 102% |
| CCCCNCC(O)c1cc2c(Cl)cc(Cl)cc2c2cc(C(F)(F)F)ccc12 (stereo not given) | -59.1% (active) |
| Cc1ccc2oc(=O)cc(-c3nc4ccc([N+](=O)[O-])cc4[nH]3)c2c1 | 62.6% |

| SMILES | growth |
| --- | --- |
| COc1cc(/C=C/c2ccc3c(Br)cc(Br)c(O)c3n2)ccc1O | 23.1% |
| CCN(CC)CCC(CNc1ccnc2cc(Cl)ccc12)c1ccc(O)cc1 (stereo not given) | 99.4% |
| CCN(CC)CCNc1c(C)cc(CO)c(Cl)c1C | 110% |
| Nc1ccc(C(OC(=O)c2cc3ccccc3c(Cc3c(O)c(C(=O)OC(c4ccc(N)cc4)(c4ccc(N)cc4)c4ccc(N)cc4)cc4ccccc34)c2O)(c2ccc(N)cc2)c2ccc(N)cc2)cc1 | -5.75% (active) |
| O=C(c1ccccc1)N(CCCCl)C(=O)N(CCCCl)C(=O)c1ccccc1 | 81% |
| CN(C)c1ccc(C(c2ccccc2)c2ccc(N(C)C)cc2)cc1 | 102% |
| c1ccc(C(CC2=NCCCN2)c2ccccc2)cc1 | 97.2% |
| Fc1ccc2nc(-c3ccc(-c4noc(-c5ccc(Cl)cc5)n4)cc3)[nH]c2c1 | 107% |
| CCOc1cccc(/C=N/NC(=O)c2ccc(Nc3ccnc(C(F)(F)F)c3)cc2)c1O | 15.2% |
| O=C(Nc1ccc(Br)cc1)Nc1ccccc1Cl | 70.9% |
| CCN(CC)CCCC(C)Nc1cnc(C(=O)Nc2ccc(Cl)c3cccnc23)cn1 (stereo not given) | 66.1% |
| CSCCC1NC(=O)C(C(C)=Nc2ccccc2)=C1O (stereo not given) | 101% |
| O=C1C2=C(C(=O)c3c(O)ccc(O)c31)N(c1ccc(N3CCOCC3)nc1)Cc1ccccc1O2 | -9.79% (active) |
| Clc1cn2cc(-c3ccc(Cl)c(Cl)c3Cl)nc2s1 | 110% |
| Nc1cc2nc3ccccc3oc-2cc1=O | 61% |
| N#Cc1c(NN)n(C2OC(CO)C(O)C2O)c2ncnc(N)c12 (stereo not given) | -0.0983% (active) |
| CCCCCCCCCCCCCCCCOc1ccc(S(=O)(=O)N(C)C)cc1[N+](=O)[O-] | 98.8% |
| O=C(O)C1[S][Sb]([CH](C(=O)O)[CH](C(=O)O)[Sb]2[S]C(C(=O)O)C(C(=O)O)[S]2)[S]C1C(=O)O (stereo not given) | 98% |
| COc1cc2nccc(Oc3ccc(NC(=O)C4(C(=O)Nc5ccc(F)cc5)CC4)cc3)c2cc1OC(=O)c1ccc(N)cc1 | 25.7% |
| CC(C)(C)NC(=O)C(OC(=O)C1CCc2cc(F)ccc2O1)c1ccccc1Cl (stereo not given) | 96% |
